Assay outcomes: PubChem, National Center for Advancing Translational Sciences (NCATS)
This is a sample that favours compounds with a hit; in the whole collection about 6.9% have one here.
BAZ2B block = qHTS Assay for Inhibitors of BAZ2B; Bromodomain adjacent to zinc finger domain protein 2B (Homo sapiens), Q9UIF8; 360,000 compounds, 4.4% hits; Potency, µM (highest dose often 114 µM), most hits filed as inhibitors; AlphaScreen BAZ2B-H3K14Ac peptide displacement; note: nearly all actives have a fitted effect of over 60% in size
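Inhibition is scored as reduced AlphaScreen emission. The BAZ2B/b-H3(5-23)K14Ac complex (50 nM each) in PBS pH 7.4, 0.01% Tween-20 meets compound (up to 110 uM) for 30 min at RT before bead addition.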
JMJD2A Tudor = qHTS Assay for Inhibitors of JMJD2A-Tudor Domain; AlphaScreen JMJD2A-Tudor / H3K4me3 peptide binding; Potency, µM (series often up to 114 µM), hits mostly inhibitors; Lysine-specific demethylase 4A (Homo sapiens), O75164; 390,000 compounds, 4.4% hits; AID 504339, 2011; note: nearly all actives have a fitted effect of over 50% in size
PLK1 PBD inh = qHTS for Inhibitors of PLK1-PDB (polo-like kinase 1 - polo-box domain): Primary Screen | Potency, µM, hits mostly inhibitors | Plk1 PBD binding of FITC phosphopeptide, fluorescence polarization | 360,000 compounds, 2.8% hits | AID 720504, 2013; note: series mostly up to about 57 µM; nearly all actives have a fitted effect of over 65% in size
Target sequence (P53350 whole entry, looked up, the tested form may be a part): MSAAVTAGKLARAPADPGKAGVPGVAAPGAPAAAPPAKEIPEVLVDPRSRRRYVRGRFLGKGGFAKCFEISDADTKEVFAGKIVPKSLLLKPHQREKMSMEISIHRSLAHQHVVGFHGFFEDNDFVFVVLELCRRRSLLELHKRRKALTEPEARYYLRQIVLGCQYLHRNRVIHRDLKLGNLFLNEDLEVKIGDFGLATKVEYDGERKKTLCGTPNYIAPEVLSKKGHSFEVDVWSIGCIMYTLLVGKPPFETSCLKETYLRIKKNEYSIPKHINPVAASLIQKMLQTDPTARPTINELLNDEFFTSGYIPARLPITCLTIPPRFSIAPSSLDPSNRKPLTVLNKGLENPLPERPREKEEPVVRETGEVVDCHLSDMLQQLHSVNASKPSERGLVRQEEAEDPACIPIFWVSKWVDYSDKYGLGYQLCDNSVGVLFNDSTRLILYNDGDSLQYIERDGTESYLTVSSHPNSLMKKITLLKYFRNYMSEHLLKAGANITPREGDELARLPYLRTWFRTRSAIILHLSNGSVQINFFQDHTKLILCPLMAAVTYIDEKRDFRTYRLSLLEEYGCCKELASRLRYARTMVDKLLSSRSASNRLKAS
VDR inhibitor = Inhibitors of the vitamin D receptor (VDR): qHTS. Potency, µM, hits mostly inhibitors. 400,000 compounds, 0.93% hits. VDR-SRC2-3 peptide fluorescence polarization, 2 h. AID 504847, 2011. Vitamin D3 receptor (Homo sapiens), P11473
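Fluorescence polarization assay of small-molecule disruption of VDR binding to coregulator peptide SRC2-3. Compounds and controls pin-transferred, then read after 2 h incubation at ambient room temperature.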
L3MBTL1 inh = qHTS Assay for the Inhibitors of L3MBTL1 | Potency, µM (series often up to 57.1 µM), usual class: inhibitors | Lethal(3)malignant brain tumor-like protein 1 (Homo sapiens), Q9Y468 | AlphaScreen L3MBTL1–H3K9me1 peptide binding | AID 485360, 2010 | 230,000 compounds, 0.66% hits; note: nearly all actives have a fitted effect of over 60% in size
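Displacement of a biotinylated histone H3(1-15) peptide monomethylated at Lys9 (75 nM) from L3MBTL1 (50 nM) was measured by AlphaScreen after a 30 min room-temperature compound incubation; cefsulodin titration served as intraplate control.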
HP1b binding inh = HTS for Inhibitors of HP1-beta Chromodomain Interactions with Methylated Histone Tails | 390,000 compounds, 0.56% hits | AlphaScreen HP1-beta / biotin-H3K9me3 peptide binding | Chromobox protein homolog 1 (Homo sapiens), P83916 | Potency, µM (top dose mostly 114 µM), most hits filed as inhibitors; note: nearly all actives have a fitted effect of over 70% in size
Target sequence (P83916 whole entry, looked up): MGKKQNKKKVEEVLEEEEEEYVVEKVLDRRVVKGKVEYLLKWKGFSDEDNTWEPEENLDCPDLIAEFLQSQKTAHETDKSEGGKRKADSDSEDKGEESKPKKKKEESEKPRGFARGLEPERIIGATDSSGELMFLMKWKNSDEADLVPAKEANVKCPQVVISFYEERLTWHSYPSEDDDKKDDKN
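AlphaScreen: HP1-beta (50 nM) preformed 30 min with biotin-H3(1-18)K9me3 peptide (50 nM) in PBS pH 7.4, 0.01% Tween-20. Compound added for 30 min at RT, then streptavidin donor/nickel chelate acceptor beads (10 ug/mL) for 30 min.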
JMJD2E inh-1 = Inhibitors of Human Jumonji Domain Containing 2E (JMJD2E): 8HQs - Round 1 | shares compounds with BAZ2B block | JMJD2E demethylase, FDH-coupled NADH fluorescence | Potency, µM (highest dose often 57 µM), usual class: inhibitors | 130 compounds, 89% hits | AID 493212, 2011
JMJD2E inh-2 = Confirmation qHTS Assay for Inhibitors of Human Jumonji Domain Containing 2E (JMJD2E). shares compounds with JMJD2A Tudor. Recombinant JMJD2E, FDH-coupled NADH fluorescence (FDH is formaldehyde dehydrogenase). Potency, µM (top dose mostly 56.8 µM), actives largely listed as inhibitors. 140 compounds, 93% hits
FDH inh = Counterscreen for JMJD2E Inhibitors: qHTS Assay for Inhibitors of Formaldehyde Dehydrogenase (FDH); FDH enzyme assay, NADH fluorescence kinetic; Potency, µM (top dose mostly 56.7 µM), usual class: inhibitors; 140 compounds, 10% hits; AID 2680, 2010; shares compounds with JMJD2A Tudor
JMJD2E MALDI inh = MALDI-TOF-MS Assay for Inhibitors of Human Jumonji Domain Containing 2E (JMJD2E); shares compounds with JMJD2A Tudor; recombinant JMJD2E demethylation, MALDI-TOF-MS; Potency, µM, hits mostly inhibitors; 45 compounds, 90% hits;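 active = compounds whose IC50 for blocking JMJD2E demethylation is below 100 µM; inconclusive = dose dependent effect but IC50 above 100 µM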
Hits are given with their value; n = inactive; u = inconclusive; x = no result shown; ! = a repeat was not active; [ ] = remark or other dose. Unless noted, calls come from the whole dose curve; as a rule, active = well fitted curve in the direction sought with a large enough effect; inconclusive = small, poorly fitted or top-dose-only effect, or another doubt; inactive = no such curve, though single readings can be large; an effect the other way counts as inactive or inconclusive.

SMILES	BAZ2B block	JMJD2A Tudor	PLK1 PBD inh	VDR inhibitor	L3MBTL1 inh	HP1b binding inh	JMJD2E inh-1	JMJD2E inh-2	FDH inh	JMJD2E MALDI inh
Oc1ccc(-c2nn[nH]n2)c2cccnc12	x	14.1µM	x	x	x	x	2.89µM	2.57µM	n	25.7
Oc1ccc(CNc2ccccc2Cl)c2cccnc12	x	56.2µM	x	x	x	x	2.51µM	2.51µM	n	27.1
CN(C)C1CCN(Cc2cc(COCc3ccccc3)c3cccnc3c2O)C1 (stereo not drawn)	10µM	31.6µM	x	n	10µM	n	11.5µM	7.94µM	n	x
Oc1ccc(CNc2ccccc2C(F)(F)F)c2cccnc12	x	56.2µM	x	x	x	x	3.98µM	12.9µM	n	11.2
O=C1/C(=C/c2ccc(O)cc2)SC(=S)N1Cc1cccnc1	n	n	n	n	n	n	x	x	x	x
Oc1ccc(Nc2ccccc2F)c2cccnc12	x	22.4µM	x	x	x	x	7.08µM	7.08µM	n	22.3
COc1ccc(CN2CCC(C(=O)NCCc3ccc(OC)c(OC)c3)CC2)c(OC)c1	n	n	n	n	x	n	x	x	x	x
Cc1ccccc1/C=C/c1cccc[n+]1C	n	n	n	n	n	n	x	x	x	x
O=C(O)c1ccc(N/N=C/c2ccc(-c3ccc(Br)cc3)o2)cc1	u	u	u	n	x	n	x	x	x	x
CCC(=O)NC(c1ccc2c(c1)OCO2)c1cc(Cl)c2cccnc2c1O (stereo not drawn)	x	u	x	x	x	x	20µM	20µM	n	x
Oc1ccc(NCc2ccccc2F)c2cccnc12	x	50.1µM	x	x	x	x	u	2.57µM	n	19.1
Nc1nc(NC(=O)c2ccco2)nn1-c1ccccc1	n	n	n	n	n	n	x	x	x	x
CC(C)c1ccc(NC(=O)CSC2=Nc3ccccc3C3=NC(CCC(=O)NCc4cccs4)C(=O)N23)cc1 (stereo not drawn)	n	n	x	n	x	n	x	x	x	x
Oc1ccc(CNc2ccccn2)c2cccnc12	x	39.8µM	x	x	x	x	7.94µM	11.5µM	n	32.9
NS(=O)(=O)c1ccc(CCNC(=O)Cn2c(=O)c3cccn3c3ccc(F)cc32)cc1	n	n	x	n	x	n	x	x	x	x
CCc1c(C)sc(NC(=O)c2cc(C(C)C)on2)c1C#N	n	n[11.4 µM]	u	n	x	n	x	x	x	x
O=C(COC(=O)c1ccc2c(c1)OCO2)Nc1ncc(Cl)cc1Cl	n	n	n	n	n	n	x	x	x	x
CCC(=O)Nc1ccccc1-c1nc2ccccc2n(CC(=O)c2ccc(C)c(C)c2)c1=O	n	n	x	n	x	n	x	x	x	x
O=S(=O)(Nc1ccc(O)c2ncccc12)c1ccccc1F	x	25.1µM	x	x	x	x	6.46µM	6.46µM	n	4.36
COc1cccc(C=C2SC(=S)NC2=O)c1	x	n	n	n	x	n	x	x	x	x
C=CCc1ccccc1OCC(CN1CCCCC1)OC(C)=O (stereo not drawn)	n	n	n	n	x	n	x	x	x	x
Oc1ccc(CNc2ccc(C(F)(F)F)cc2Cl)c2cccnc12	79.4µM	x	x	x	u	x	11.2µM	11.2µM	n	x
COC(=O)C1CCN(C(=O)COC(=O)c2ccc3[nH]c4c(c3c2)CCCC4)CC1	u	u	n	n	n	u	x	x	x	x
O=C(CSC1=Nc2ccccc2N=C(c2ccc(F)cc2)C1)NCc1ccccc1	n	n	x	n	x	n	x	x	x	x
CN(C)CCCNc1cc(O)c2ncccc2c1	8.91µM	35.5µM	x	n	u	n	28.2µM	28.2µM	n	u
SMILES	BAZ2B block	JMJD2A Tudor	PLK1 PBD inh	VDR inhibitor	L3MBTL1 inh	HP1b binding inh	JMJD2E inh-1	JMJD2E inh-2	FDH inh	JMJD2E MALDI inh
Cc1c[nH]c(=O)n(CCCN2CCN(c3ccccc3OCC(F)(F)F)CC2)c1=O	x	x	x	n	x	x	x	x	x	x
Oc1ccc(CNc2cccc(F)c2F)c2cccnc12	39.8µM	x	x	x	25.1µM	x	2.51µM	2.51µM	n	x
Oc1cccc2cc(NCc3ccccc3F)cnc12	x	x	x	x	x	x	32.4µM	20.4µM	n	x
CCCCN(C)CCCNC(=O)Cn1ncc2c3ccccc3n(Cc3ccccc3)c2c1=O	n	n	x	n	x	n	x	x	x	x
CN(Cc1ccco1)Cc1ccc(O)c2ncccc12	3.16µM	n	x	n	11.2µM!	n	3.16µM	3.16µM	n	x
O=C(c1ccc(-c2cc(O)c3ncccc3c2)cc1)N1CCNCC1	7.94µM	20µM	x	n	25.1µM	n	15.8µM	15.8µM	n	x
Oc1cc(NCc2ccc(F)cc2)cc2cccnc12	u	n	x	n	n	n	36.3µM	u	n	75.3
Oc1cccc2cc(CNc3ccccc3F)cnc12	x	x	x	x	x	x	u	3.24µM	n	x
Cc1cccc(OC(C)C(=O)N2CCC(c3nc4ccccc4o3)CC2)c1C (stereo not drawn)	n	n	x	n	x	n	x	x	x	x
Oc1cc(Nc2ccc(N3CCCCC3)cc2)cc2cccnc12	35.5µM	x	x	x	u	x	28.2µM	28.2µM	n	34.4
Oc1c(CN2CCCCC2)cc(COCc2ccccc2)c2cccnc12	6.31µM	20µM	n	n	12.6µM	n	3.98µM	3.98µM	n	x
CC(=O)c1cccc(N2C(=O)CN(S(C)(=O)=O)CC2(C)C(=O)NC2CCCC2)c1 (stereo not drawn)	n	n	x	n	x	n	x	x	x	x
Oc1ccc(CCc2ccccc2F)c2cccnc12	x	n	x	x	x	x	10µM	12.9µM	n	28.7
CCCCCOC(=O)C1[C@H]2C(=O)N(Cc3cccs3)C[C@]23C=C[C@H]1O3 (stereo partly drawn)	n	n	n	n	n	n	x	x	x	x
Oc1ccc(CNc2ccc(F)cc2F)c2cccnc12	x	20µM	x	x	x	x	2.29µM	5.76µM	n	42
CC(C)(C)OC(=O)N1CCC(c2c(C(=O)N3CCN(c4ccccn4)CC3)cnn2-c2cccc(F)c2)CC1	n	n	x	n	x	n	x	x	x	x
N#CNc1nc(O)cc(=O)[nH]1	n	n	n	n	u	n	x	x	x	x
Cc1nc(SCc2nc3ccc(F)cc3[nH]2)c2oc3ccccc3c2n1	x	u	x	n	n	n	x	x	x	x
Cc1ccc(C(=O)O)cc1NC1(c2ccccc2)C(=O)c2ccccc2C1=O	n	n	x	n	x	n	x	x	x	x
Oc1cc(NCc2ccc(Cl)cc2)cc2cccnc12	n	n	x	n	n	n	n	n	n	u
